Seven sequences from the supplement of paper PMC6555819 can be followed below.

Common to all, as to assay: PBM binding z-score (relative to random genomic background probes); higher = stronger binding; sequences stand for … in GC…GCGATTGACAGCGTAGAATGAAGG
In test [1] the test system is FXR:RXRa (NR concentration 270 nM, RXRa partner concentration 90 nM). The gist of the method: (§1)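 Custom Agilent 4×180K protein-binding microarrays carried double-stranded probes, each with a 34-nt variable region. These regions held direct-repeat seeds, single-nucleotide variants, half-site ablations and random human genomic background sequences. Ligand-free nuclear receptor dimers were incubated on the arrays for 1 h, antibodies against each partner (one per run) detected binding, and scanned fluorescence was regression-normalized. Binding z-scores take the random background probes as reference.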

Test [2] relates to LXRa:RXRa (NR concentration 270 nM, RXRa partner concentration 90 nM). The gist of the method: as §1
In test [3] the test system is LXRa homodimer (NR concentration 270 nM). The gist of the method: as §1
Test [4] relates to LXRb:RXRa (NR concentration 270 nM, RXRa partner concentration 90 nM). The gist of the method:
as §1

Test [5] has as its system LXRb homodimer (NR concentration 270 nM). The gist of the method: as §1
The subject of test [6] is PPARa:RXRa (NR concentration 270 nM, RXRa partner concentration 90 nM). The gist of the method:
as §1

In test [7] the test system is PPARg:RXRa (NR concentration 180 nM, RXRa partner concentration 90 nM). The gist of the method: as §1
Test [8] has as its system PPARg:RXRa 270nM:90nM, anti-RXR (NR concentration 270 nM, RXRa partner concentration 90 nM). The gist of the method:
as §1

Test [9] deals with PPARg:RXRa 30nM:10nM, anti-RXR (NR concentration 30 nM, RXRa partner concentration 10 nM). The gist of the method:
as §1

Test [10] has as its system PPARg:RXRa 90nM:30nM, anti-RXR (NR concentration 90 nM, RXRa partner concentration 30 nM). The gist of the method: as §1
Test [11] has as its system PPARg:RXRa DBDmut IVT, anti-RXR (DBD mutation: RXRa K156A/R161A, NR concentration 270 nM, RXRa partner concentration 90 nM). The gist of the method:
as §1

Test [12] concerns PPARg:RXRa IVT, anti-PPARg (NR concentration 270 nM, RXRa partner concentration 90 nM). The gist of the method:
as §1

Test [13] relates to PPARg DBDmut:RXRa IVT, anti-PPARg (DBD mutation: PPARg1 K132A/R137A, NR concentration 270 nM, RXRa partner concentration 90 nM). The gist of the method:
as §1

For test [14], the system named is PPARg DBDmut IVT, anti-PPARg (DBD mutation: PPARg1 K132A/R137A, NR concentration 270 nM). The gist of the method: as §1
The subject of test [15] is PPARg homodimer (NR concentration 180 nM). The gist of the method: as §1
Test [16] relates to PXR:RXRa (NR concentration 270 nM, RXRa partner concentration 90 nM). The gist of the method: as §1
Test [17] has as its system PXR homodimer (NR concentration 270 nM). The gist of the method: as §1
The test system of test [18] is RARa:RXR (NR concentration 270 nM, RXRa partner concentration 90 nM). The gist of the method: as §1
For test [19], the system named is RARa homodimer (NR concentration 270 nM). The gist of the method: as §1
Test [20] has as its system RARb:RXRa (NR concentration 270 nM, RXRa partner concentration 90 nM). The gist of the method: as §1

On to ACTATTAGTTGAGACGAGGGCTACCGATAGGTTG, for which the PBM binding z-score in [1] was -0.0056; in [2] it was -0.0365; in test [3], -0.197; in test [4], -0.414; in test [5] it was 0.162; in [6] it was -0.477. In addition, the PBM binding z-score in [7] was 0.7; in test [8], -0.127; in test [9], 0.174; in test [10] it was 0.0258; in [11], 0.458; in [12], 0.0737. The PBM binding z-score was 0.772 in test [13]; 0.929 in test [14]; -0.361 in test [15]; -0.232 in test [16]; -0.105 in test [17]; -0.544 in test [18]. For the same sequence, the values for the PBM binding z-score in test [19] and in test [20] were 0.451 and 0.191, respectively.

For CCGAGTTGGTCAGGAGGTCACACACCGGATATGA, the PBM binding z-score was 3.49 in test [1]; 3.18 in test [2]; 1.86 in test [3]; 2.93 in [4]; -0.213 in test [5]; 4.03 in test [6]. Besides, the PBM binding z-score in test [7] turned out to be 2.62; in test [8], 3.24; in test [9], 0.983; in test [10] it was 2.36; in [11], 0.95; in [12], 2.61. Also, the PBM binding z-score in test [13] came out at 0.01; in test [14], 0.0417; in test [15], 3.62; in test [16], 4.53; in test [17], 1.31; in [18], 4.71. The PBM binding z-score came to 1.54 in test [19] and 3.66 in [20].

Turning to TCTTGTAGATCAAGCACGTTAAGAAAGCCTGAGT, the PBM binding z-score is 0.465 in test [1]; 0.232 in test [2]; -0.171 in test [3]; 0.106 in [4]; -0.495 in test [5]; 0.484 in test [6]. The PBM binding z-score was -0.254 in [7]; 1.12 in [8]; 2.5 in test [9]; 1.97 in test [10]; 1.73 in [11]; 0.108 in [12]. Moreover, the PBM binding z-score in test [13] is 0.449; in test [14], 0.566; in test [15] it was 0.56; in test [16] it was 0.445; in test [17], -0.148; in [18] it was 0.501. In addition, the PBM binding z-score in test [19] was -0.338; in test [20] it was -0.035.

For GCTATTAGTTGGAAGGGCAACCGAATGATTCTCG, the PBM binding z-score was -0.211 in test [1]; -0.165 in test [2]; 0.178 in test [3]; -0.0403 in test [4]; -0.253 in test [5]; 0.0818 in [6]. Besides, the PBM binding z-score was 0.375 in test [7]; 0.723 in test [8]; -0.127 in test [9]; 0.108 in test [10]; -0.166 in test [11]; -0.0839 in test [12]. Moreover, the PBM binding z-score was -0.592 in test [13]; -0.456 in [14]; 0.324 in [15]; -0.247 in test [16]; -0.0418 in test [17]; -0.059 in test [18]. Moreover, the results for the PBM binding z-score in test [19] and in test [20] were 0.846 and 1.06, respectively.

With CCTTACGGGTGACTGACAGGTTATAGCATTTGGA, the PBM binding z-score was 0.488 in test [1]; 0.771 in [2]; -0.154 in [3]; 0.347 in test [4]; -0.474 in test [5]; 1.2 in [6]. The PBM binding z-score in test [7] was 0.53; in [8], 0.218; in test [9], 0.1; in test [10], -0.0326; in [11], 1.95; in test [12], 1.09. The PBM binding z-score in [13] is 0.0764; in [14], -0.581; in test [15] it was 0.697; in [16] it was 0.299; in test [17], -0.0252; in test [18] it was 0.82. Further, the values for the PBM binding z-score in [19] and in [20] were 0.181 and 0.546, respectively.

As for TCTTGTAGATGAGCAGGTTAAGAAAGCTGGCCAA, the PBM binding z-score is -0.174 in test [1]; -0.248 in [2]; -0.441 in [3]; -0.166 in test [4]; -1.02 in test [5]; 0.327 in test [6]. Moreover, the PBM binding z-score is -0.56 in test [7]; 0.706 in [8]; 1.86 in test [9]; 1.32 in test [10]; 0.934 in [11]; -0.183 in test [12]. Further, the PBM binding z-score is -0.514 in test [13]; 0.12 in test [14]; 0.00499 in test [15]; 0.02 in test [16]; -0.92 in test [17]; 0.211 in test [18]. Besides, the PBM binding z-score in test [19] was -0.441; in test [20], -0.439.

Consider ACTATTAGTTGACTTAGCGCAACCGATACGACGC, for which the PBM binding z-score in test [1] is -0.246; in [2] it was -0.156; in [3] it was 0.033; in test [4], -0.0894; in test [5], 0.667; in [6] it was -0.285. For the same sequence, the PBM binding z-score in [7] is 0.811; in test [8], 0.137; in test [9] it was 0.148; in [10] it was 0.0233; in test [11] it was 0.0649; in test [12] it was 0.107. In addition, the PBM binding z-score in [13] was 1.97; in test [14], 1.39; in [15], -0.0684; in [16], -0.103; in test [17] it was 0.0644; in test [18] it was -0.262. Moreover, the PBM binding z-score in test [19] was 0.57; in test [20] it was 0.104.
